# Source: ChEMBL document CHEMBL3988442, “University of Dundee, Small-Polar-MMV Screening Library” (2021)
# About 13,000 (27%) of roughly 48,000 compounds showed an effect of 50% or more. Some of the results follow.
# System: Wolbachia pipientis
# Test: Anti-Wolbachia Cell-Based Screen
# Type: functional
# Design: scale not given: in the data most compounds retested in dose-response had high values
# Details: 5 µM
row,Compound,Percent Effect
1,CC(=O)N1CCCC1C(=O)NCCOc1ccc(C(C)C)cc1 (stereo not drawn),97.98%
2,Cc1c(C)n(CC(O)CN2CCC(C)CC2)c2c(Cl)cccc12 (stereo not drawn),-13.14%
3,CC(=O)c1c(F)cccc1NC1CCN(C(=O)C2CCCCC2)CC1,1.543%
4,Cc1cccc(C(=O)N(C)C2CCN(c3ccccn3)CC2)c1C,141.7%
5,CN(CCCc1cc(-c2ccc(F)cc2)n(C)n1)CC(N)=O,124.4%
6,CCC(=O)N1CCC2(CC1)c1nc[nH]c1CCN2S(C)(=O)=O,-5.847%
7,Cc1ccc2nc(-c3cnc(N)nc3)c(C)c(C(=O)N(C)C)c2c1,2.177%
8,COc1cccc(CC(=O)N2CCN(C)c3ncccc3C2)c1.O=C(O)C(F)(F)F,-8.872%
9,COCC(NC(=O)NCc1cccc(C#N)c1)c1ccco1 (stereo not drawn),-16.03%
10,COc1cc2nc(C)n(CC(=O)NCCCN(C)C)c(=O)c2cc1OC,20.74%
11,N#Cc1ccccc1CN1CCC2(CC1)CC(c1ccccc1)C(=O)N2 (stereo not drawn),15.31%
12,Cc1[nH]ccc1C(=O)N1CCC2(CC1)c1nc[nH]c1CCN2S(C)(=O)=O,-18.24%
13,Cc1noc2nc(C3CCN(Cc4ccccn4)CC3)cc(C(F)F)c12,126.2%
14,O=C(Cc1ccc(O)cc1)N1CCCC(O)(CN2CCOCC2)CC1 (stereo not drawn),136.3%
15,COCCN(C)C(=O)c1ccccc1-n1cccn1,3.962%
16,O=C(Cc1cccnc1)N1CCC2(CCN(C3CCOC3)CC2)C1 (stereo not drawn),6.84%
17,Cc1nc(C)c(CC(=O)N2C[C@H]3CC[C@@H]2CN(C(=O)N(C)C)C3)c(=O)[nH]1,-5.688%
18,O=S(=O)(CC1CCCN1S(=O)(=O)c1cccnc1)c1ccccc1 (stereo not drawn),115.5%
19,Cc1ccc(CN2CCC3(C2)C(=O)N(CC(N)=O)c2ccccc23)s1 (stereo not drawn),-16.39%
20,Cc1ccccc1C(=O)N1CCOCC1CN(C)C.O=CO (stereo not drawn),-21.7%
21,COCc1ccc(C(=O)N2CCCN(c3ccc(F)cc3)CC2)s1,-6.209%
22,Cn1ccnc1CN1CCc2ncnc(N3CCCC3)c2CC1.O=C(O)C(F)(F)F,15.66%
23,CC(C(=O)NCc1ccnc(OC2CCCC2)c1)n1cncn1 (stereo not drawn),10.69%
24,O=C(NCc1cccnc1)[C@@H]1CC[C@@H]2[C@@H](CCN2c2ncc(F)cn2)O1.O=C(O)C(F)(F)F.O=C(O)C(F)(F)F,-0.1893%
25,O=C(Cc1noc2ccccc12)N1CCCC1c1noc(C2CC2)n1 (stereo not drawn),8.423%
26,CS(=O)(=O)N1Cc2ccnn2CC(C(=O)NCc2cccnc2)C1.O=C(O)C(F)(F)F.O=C(O)C(F)(F)F (stereo not drawn),101.4%

row,Compound,Percent Effect
1,Cc1ccccc1C(Nc1ncnc2c1CCNC2)c1ccccc1 (stereo not drawn),93.65%
2,Cc1ccc2occ(CN3CCN(c4ncccn4)CC3)c(=O)c2c1,-23.78%
3,COc1cc(N2CCC3(CC2)CN(C)C(=O)CO3)ncn1,113.9%
4,COCC1c2nnn(C)c2CCN1C(=O)COc1ccccc1OC (stereo not drawn),111.7%
5,CCC(CNC(C)=O)(OC)c1ccccc1 (stereo not drawn),-7.237%
6,CC1CCCCN1c1nc2c(c(=O)[nH]1)CCN(Cc1ccc(O)cc1)C2 (stereo not drawn),108.9%
7,CCn1nc(C)c(CNC(=O)NCC(C)(O)c2ccco2)c1C (stereo not drawn),-13.65%
8,COc1cc2ccn(CCS(C)(=O)=O)c(=O)c2cc1F,3.704%
9,COc1ccc(Cl)cc1-n1nc(C2CCCC2)nc1Cn1cnnn1,-18.77%
10,Cn1ncc2c1C(COCC1CC1)CN(C(=O)Cc1ccsc1)C2 (stereo not drawn),0.3372%
11,CNS(=O)(=O)c1ccc(CNC(=O)c2cc(C)no2)cc1,3.551%
12,COCc1ccccc1CNc1nnc(C)c(C)c1C#N,-9.449%
13,CCN1CCn2c(C)cnc2C12CCN(C(=O)N(C)C)CC2.O=C(O)C(F)(F)F.O=C(O)C(F)(F)F,107%
14,CCC(NC(=O)Cn1ccc(=O)n(C)c1=O)c1ccccc1OC (stereo not drawn),2.411%
15,O=C1[C@H]2CC[C@H](CN(Cc3ccccc3OC(F)F)C2)N1CC1CC1,-16.02%
16,Cc1ccc(CN(Cc2[nH]cnc2C)C2CC(C)(C)NC(C)(C)C2)o1.O=C(O)CC(O)(CC(=O)O)C(=O)O,115.3%
17,COCCOc1ccc(CNC2CCc3ncnn3C2)cc1OC (stereo not drawn),100.1999%
18,COc1c(CNCC(O)c2cccc(F)c2)c(C)nn1C (stereo not drawn),102.4%
19,CCC1=NC2(CCC(C(=O)Nc3ccc(F)cc3)CC2)C(=O)N1C (stereo not drawn),104.8%
20,Cc1ccc(N2CCC3(CN(Cc4cccs4)CCC3(F)F)C2)nn1.O=C(O)C(F)(F)F (stereo not drawn),80.15%
21,O=C(NCCOc1cccc(Cl)c1)C1CC(=O)N(CC2CC2)C1 (stereo not drawn),-4.254%
22,Cc1cc(C(=O)NC2CCN(c3ncccc3C#N)CC2)on1,2.44%
23,O=C(C1CC1)N1CCC2(COCc3cnc(NCc4ccco4)nc32)C1 (stereo not drawn),107.6%
24,CCn1c(C2CCNCC2)nn(CCn2cncn2)c1=O,89.88%
25,O=C(CNC(=O)c1ccccc1Cl)Nc1nccs1,1.164%
26,CCn1ccnc1CN1C[C@@H](CN2CCCC2)[C@@H](CO)C1,-1.438%

row,Compound,Percent Effect
1,Cc1cnn(CC(=O)NC2CCCc3cc(OC(F)F)ccc32)c1 (stereo not drawn),-5.352%
2,CC(C)Cc1noc(CN2CCC(NC(=O)c3cccs3)CC2)n1,5.621%
3,Cc1cc(C(=O)N2C[C@@H]3CCCO[C@@H]3[C@H](N(C)C(C)C)C2)c(C)[nH]1,-3.882%
4,Cc1cnn(CCNCc2cc(C)no2)c1,0.9077%
5,O=c1c2ccccc2nnn1CN(CC1CCOC1)C1CC1 (stereo not drawn),-7.02%
6,COc1cc2c(cc1CNC(=O)C(C)n1ccnc1C(C)C)OCCO2 (stereo not drawn),-1.746%
7,COc1ccc(CNC(=O)Nc2ccc(CN3CCOC3=O)cc2)cc1,12.97%
8,N#Cc1cn(C2CC2)c(=O)n(Cc2noc(-c3cccs3)n2)c1=O,11.53%
9,CCC(=O)N1CCCCC1c1nc(O)c2c(n1)CN(S(C)(=O)=O)CC2 (stereo not drawn),103.7%
10,Cc1nc2ccccc2nc1NCc1nnc2n1CCC2,-17.33%
11,Cc1noc(C)c1CN1C(=O)[C@H]2CC[C@@H]1CN(Cc1cccnc1N)C2,18.74%
12,CCn1ccnc1SCCn1cnc2ccsc2c1=O,-20.68%
13,CC1N(C)C(=O)COC12CCN(Cc1nccs1)CC2.O=C(O)C(F)(F)F (stereo not drawn),126.1%
14,CC(C)n1ccnc1CN1CCOC(C)(C(=O)N2CCOCC2)C1 (stereo not drawn),127.3%
15,F[C@@H]1CN(Cc2ccccc2)C[C@@H]1OCc1nc2cnccc2[nH]1,-3.935%
16,CN(C)CC1CN(Cc2nnc(-c3ccccc3Cl)o2)CCO1 (stereo not drawn),1.962%
17,O=C(c1cc[nH]c(=O)c1)N1CCn2c(nnc2-c2ccccc2)C1,1.591%
18,O=C(c1cccn1Cc1cccs1)N1CCCC1Cn1cccn1 (stereo not drawn),4.58%
19,Cc1nn(C)cc1-c1cc(C(=O)NCC(C)(C)c2cccc(F)c2)n[nH]1,113.6%
20,Cn1ccnc1CN1CCN(Cc2ccccc2C#N)CC1,1.879%
21,O=C(COc1coc(CN2CCCC2)cc1=O)NCc1ccccc1Cl,13.29%
22,CC(=O)NCC(=O)N1CCn2cc(CN(C)Cc3ccco3)nc2C1.O=C(O)C(F)(F)F,-4.865%
23,COC(=O)N1CCCCC1C(=O)N1CCN(c2cccnc2)CC1 (stereo not drawn),-31.63%
24,Cc1nnc([C@@H]2CCO[C@@H]3CCN(C(=O)Cc4ccsc4)C[C@@H]32)o1,-11.03%
25,COc1ccc(NC(=O)Cn2nc(C)c(C)cc2=O)cc1,-2.265%
26,CNC(=O)NC(=O)CSC(C)c1ccccc1F (stereo not drawn),-20.44%

row,Compound,Percent Effect
1,CNC(=O)CN(C)c1nc(-c2ccncc2)nc2c1CCN(C(C)=O)C2,-5.976%
2,O=C(NCCc1ccc(Cl)cc1)c1coc(CN2CCOCC2)c1,-3.788%
3,O=C(Cc1ccc(F)cc1)NCCc1ccoc1,13.31%
4,CC(C)c1nnc2n1CCN(C(=O)c1ccnc(N(C)C)c1)C2,-1.642%
5,CC(=O)N1CCC(Nc2ccc(Br)cc2C#N)C1 (stereo not drawn),-20.23%
6,Cc1cc(CCCC(=O)NC2CCN(C)C2=O)c(C)s1 (stereo not drawn),-2.482%
7,CC(=O)c1ccc(C(=O)N2C[C@@H]3CC[C@H](C2)N(CC2CCC2)C3)s1,-8.325%
8,COc1ccccc1OCC(=O)NCC(O)(c1ccccc1)C1CC1 (stereo not drawn),-11.16%
9,CN(C)C(CNC(=O)c1cccc(-n2cnnn2)c1)c1ccccc1Cl (stereo not drawn),-8.623%
10,Cc1ncsc1C(=O)N1CCCC(c2noc(C(C)C)n2)C1 (stereo not drawn),-0.9065%
11,COC(=O)CCCn1ccnc1C(C)c1ccccc1 (stereo not drawn),30.01%
12,O=C(Nc1cnccn1)[C@H]1CC[C@@H]2[C@@H](CCN2Cc2ccccn2)O1.O=C(O)C(F)(F)F,79.42%
13,CCn1nccc1CNC(=O)C1CCCC1,10.33%
14,Cc1cc(CN2CCN(C(=O)NCCCc3cn[nH]c3C)CC2)on1,-23.87%
15,COCc1noc(-c2ccc(N(C)Cc3cn(C)nc3C)nc2)n1,-0.7863%
16,Cc1c(C(=O)NS(=O)(=O)c2ccc(F)cc2)cnn1CC(C)C,6.603%
17,CCc1ccc(C(C)NCc2nccn2Cc2ccccc2)o1 (stereo not drawn),-9.423%
18,Cl.Cl.O[C@@H]1C[C@@](CNCc2cccc(Cl)c2)(COc2cnccn2)C[C@@H]1O,-20.67%
19,CCOCCNC(=O)c1cccc(S(=O)(=O)NC[C@@H]2C[C@H](F)CN2)c1,-1.824%
20,CCN1CCN(C2CCN(Cc3nnc(C(C)C)o3)CC2)C1=O,147.9%
21,OCCNC1CCc2cc3c(cc21)OCCO3 (stereo not drawn),-2.778%
22,CNC(=O)NCCc1csc2ccccc12,-2.127%
23,COCC1CC2(CCN(Cc3ccc(C)o3)CC2)CN1C(C)C.O=C(O)C(F)(F)F.O=C(O)C(F)(F)F (stereo not drawn),100.3%
24,O=C(CC1COCCN1)NCCc1noc(-c2ccccc2)n1 (stereo not drawn),-6.645%
25,Cc1ccc(NC2CCN(C(=O)CCc3nccs3)CC2)nn1,139%
